# Experimental data from paper PMC5540273 (PLoS ONE, 2017).
# Experiments:
# Details in all cases: concentration: 1 μM, replicates: in singlicate; n = 1
# PIK4CB = tested on: T1, PIK4CB
# T1 construct: gene PI4KB
# PIKFYVE = tested on: PIKFYVE
# PIM1 = tested on: PIM1
# PIM2 = tested on: PIM2
# PIM3 = tested on: PIM3
# PIP5K1A = tested on: PIP5K1A
# PIP5K1C = tested on: PIP5K1C
# PIP5K2B = tested on: PIP5K2B
# PIP5K2C = tested on: T2, PIP5K2C
# T2 construct: gene PIP4K2C
# PKMYT1 = tested on: PKMYT1
# PKN1 = tested on: PKN1
# PKN2 = tested on: PKN2
# PLK1 = tested on: PLK1
# PLK2 = tested on: PLK2
# PLK3 = tested on: PLK3
# PLK4 = tested on: PLK4
# PRKCD = tested on: PRKCD
# PRKCE = tested on: PRKCE
# PKAC-alpha = tested on: T3, PKAC-alpha
# T3 construct: gene PRKACA
# PKAC-beta = tested on: T4, PKAC-beta
# T4 construct: gene PRKACB
# 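Further: KINOMEscan kinase panel screen.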
structure (smiles),measurement,setting,value
Cc1cnc(N)c(/C=C/c2cncc(C(=O)NCCc3ccc(Cl)cc3Cl)c2)c1.Cl [GSK190937],%Inh,PIK4CB,0%
same,%Inh,PIKFYVE,0%
same,%Inh,PIM1,12%
same,%Inh,PIM2,0%
same,%Inh,PIM3,0%
same,%Inh,PIP5K1A,39%
same,%Inh,PIP5K1C,35%
same,%Inh,PIP5K2B,21%
same,%Inh,PIP5K2C,47%
same,%Inh,PKMYT1,0%
same,%Inh,PKN1,7%
same,%Inh,PKN2,0%
same,%Inh,PLK1,0%
same,%Inh,PLK2,0%
same,%Inh,PLK3,0%
same,%Inh,PLK4,0%
same,%Inh,PRKCD,8%
same,%Inh,PRKCE,21%
CNc1nc(-c2ccc3c(N)n[nH]c3c2)cc(N2C[C@@H](C(=O)Nc3ccccc3)CC[C@H]2C)n1 [GSK2298859],%Inh,PIK4CB,0%
same,%Inh,PIKFYVE,0%
same,%Inh,PIM1,0%
same,%Inh,PIM2,0%
same,%Inh,PIM3,0%
same,%Inh,PIP5K1A,0%
same,%Inh,PIP5K1C,50%
same,%Inh,PIP5K2B,0%
same,%Inh,PIP5K2C,3%
same,%Inh,PKAC-alpha,57%
same,%Inh,PKAC-beta,66%
same,%Inh,PKMYT1,0%
same,%Inh,PKN1,0%
same,%Inh,PKN2,0%
same,%Inh,PLK1,0%
same,%Inh,PLK2,0%
same,%Inh,PLK3,0%
same,%Inh,PLK4,0%
same,%Inh,PRKCD,16%
same,%Inh,PRKCE,0%
CNc1nc(-c2ccc3c(N)n[nH]c3c2)cc(N2C[C@@H](C(=O)NC3CCCCC3)OC[C@H]2C)n1 [GSK2375584],%Inh,PIK4CB,0%
same,%Inh,PIKFYVE,0%
same,%Inh,PIM1,11%
same,%Inh,PIM2,0%
same,%Inh,PIM3,0%
same,%Inh,PIP5K1A,34%
same,%Inh,PIP5K1C,54%
same,%Inh,PIP5K2B,21%
same,%Inh,PIP5K2C,27%
same,%Inh,PKAC-alpha,5%
same,%Inh,PKAC-beta,10%
same,%Inh,PKMYT1,0%
same,%Inh,PKN1,29%
same,%Inh,PKN2,0%
same,%Inh,PLK1,3%
same,%Inh,PLK2,0%
same,%Inh,PLK3,1%
same,%Inh,PLK4,1%
same,%Inh,PRKCD,8%
same,%Inh,PRKCE,8%
COc1ccc(Nc2nccc(NCCNC(=O)Nc3cc(C)ccc3C)n2)cc1 [GSK1379899],%Inh,PIK4CB,0%
same,%Inh,PIKFYVE,0%
same,%Inh,PIM1,0%
same,%Inh,PIM2,0%
same,%Inh,PIM3,0%
same,%Inh,PIP5K1A,0%
same,%Inh,PIP5K1C,18%
same,%Inh,PIP5K2B,6%
same,%Inh,PIP5K2C,39%
same,%Inh,PKAC-alpha,0%
same,%Inh,PKAC-beta,0%
same,%Inh,PKMYT1,2%
same,%Inh,PKN1,30%
same,%Inh,PKN2,0%
same,%Inh,PLK1,0%
same,%Inh,PLK2,0%
same,%Inh,PLK3,0%
same,%Inh,PLK4,0%
same,%Inh,PRKCD,10%
same,%Inh,PRKCE,0%
FC(F)(F)c1ccccc1-c1cc(-c2c[nH]nc2-c2ccccn2)ccn1 [GW679396],%Inh,PIK4CB,0%
same,%Inh,PIKFYVE,0%
same,%Inh,PIM1,0%
same,%Inh,PIM2,0%
same,%Inh,PIM3,0%
same,%Inh,PIP5K1A,5%
same,%Inh,PIP5K1C,32%
same,%Inh,PIP5K2B,15%
same,%Inh,PIP5K2C,0%
same,%Inh,PKAC-alpha,0%
same,%Inh,PKAC-beta,17%
same,%Inh,PKMYT1,5%
same,%Inh,PKN1,0%
same,%Inh,PKN2,12%
same,%Inh,PLK1,1%
same,%Inh,PLK2,0%
same,%Inh,PLK3,0%
same,%Inh,PLK4,1%
same,%Inh,PRKCD,6%
same,%Inh,PRKCE,11%
CC(=O)c1cccc(NC(=O)NC2CCN(c3ccnc(Nc4ccc(F)cc4)n3)C2)c1 (centres unmarked) [GSK1379710],%Inh,PIK4CB,31%
same,%Inh,PIKFYVE,25%
same,%Inh,PIM1,18%
same,%Inh,PIM2,0%
same,%Inh,PIM3,4%
same,%Inh,PIP5K1A,36%
same,%Inh,PIP5K1C,50%
same,%Inh,PIP5K2B,8%
same,%Inh,PIP5K2C,22%
same,%Inh,PKAC-alpha,0%
same,%Inh,PKAC-beta,0%
same,%Inh,PKMYT1,3%
same,%Inh,PKN1,31%
same,%Inh,PKN2,0%
same,%Inh,PLK1,7%
same,%Inh,PLK2,0%
same,%Inh,PLK3,9%
same,%Inh,PLK4,0%
same,%Inh,PRKCD,0%
same,%Inh,PRKCE,15%
CC[C@@H]1CO[C@H](C(=O)Nc2ccccc2)CN1c1cc(-c2ccc3c(N)n[nH]c3c2)nc(NC)n1 [GSK2376236],%Inh,PIK4CB,33%
same,%Inh,PIKFYVE,0%
same,%Inh,PIM1,14%
same,%Inh,PIM2,0%
same,%Inh,PIM3,3%
same,%Inh,PIP5K1A,0%
same,%Inh,PIP5K1C,39%
same,%Inh,PIP5K2B,3%
same,%Inh,PIP5K2C,3%
same,%Inh,PKAC-alpha,74%
same,%Inh,PKAC-beta,73%
same,%Inh,PKMYT1,0%
same,%Inh,PKN1,85%
same,%Inh,PKN2,0%
same,%Inh,PLK1,0%
same,%Inh,PLK2,0%
same,%Inh,PLK3,0%
same,%Inh,PLK4,0%
same,%Inh,PRKCD,0%
same,%Inh,PRKCE,3%
CC(C)c1ccc(O)cc1Nc1ccnc2ccc(C(F)(F)F)cc12 [GW482059],%Inh,PIK4CB,45%
same,%Inh,PIKFYVE,1%
same,%Inh,PIM1,19%
same,%Inh,PIM2,0%
same,%Inh,PIM3,0%
same,%Inh,PIP5K1A,0%
same,%Inh,PIP5K1C,0%
same,%Inh,PIP5K2B,7%
same,%Inh,PIP5K2C,0%
same,%Inh,PKAC-alpha,0%
same,%Inh,PKAC-beta,16%
same,%Inh,PKMYT1,0%
same,%Inh,PKN1,36%
same,%Inh,PKN2,0%
same,%Inh,PLK1,0%
same,%Inh,PLK2,0%
same,%Inh,PLK3,0%
same,%Inh,PLK4,0%
same,%Inh,PRKCD,0%
same,%Inh,PRKCE,0%
